Compound activity from PubChem.
Shown are actives, neighbours in structure and some others; about 21% of the full set was active somewhere.
CYP2C9 inhib = inhibitors of human CYP2C9. P11712. CYP2C9 Supersomes, luciferin-H conversion, luminescence. inhibition, % at 5 µM. 20% of 96,000 active. AID 777;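 active means blocking of liver enzyme CYP2C9 beyond about 50% at 5 µM, limit read from the data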
Target sequence (P11712 whole entry, looked up): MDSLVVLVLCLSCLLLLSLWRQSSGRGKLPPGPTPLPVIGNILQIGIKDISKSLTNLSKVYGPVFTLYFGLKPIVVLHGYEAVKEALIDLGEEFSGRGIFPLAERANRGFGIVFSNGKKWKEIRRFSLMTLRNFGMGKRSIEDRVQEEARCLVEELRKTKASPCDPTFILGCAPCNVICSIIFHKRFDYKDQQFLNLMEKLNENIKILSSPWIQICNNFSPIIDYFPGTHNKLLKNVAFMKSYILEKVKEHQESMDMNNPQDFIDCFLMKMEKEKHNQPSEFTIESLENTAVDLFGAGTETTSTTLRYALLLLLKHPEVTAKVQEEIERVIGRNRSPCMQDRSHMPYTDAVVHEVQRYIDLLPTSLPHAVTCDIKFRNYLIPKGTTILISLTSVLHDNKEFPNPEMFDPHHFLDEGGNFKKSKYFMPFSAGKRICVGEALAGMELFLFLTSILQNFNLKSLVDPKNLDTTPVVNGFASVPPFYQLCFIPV
MRP reversal = compounds reversing MRP-mediated drug resistance. 0.04% of 85,000 active. H69AR cells + 2 uM doxorubicin, CellTiter-Glo, 72 h. differential viability (reversal), % at 10 µM;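 active means viability drop by adding the cancer drug above about 55%, with treated viability meeting a 40% cutoff, limit read from the data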;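 further: larger differential means the compound sensitizes cells more to doxorubicin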
CYP2C19 act = cytochrome P450 2C19 (human) activation; recombinant CYP2C19, luciferin-H EGE luminescence; active compounds read high; 0 = fully inhibited enzyme, 1 = untreated enzyme; activation factor at 5 µM; 96,000 tested, under 10 active; AID 1025;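 active means activation factor of at least 2 at 5 µM in the primary screen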
MRP1 act = activates MRP-1 | 0.61% of 140,000 active | viability increase, % at 10 µM | H69AR cells + doxorubicin, viability rescue, CellTiter-Glo | AID 799;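 active means viability gain under doxorubicin at or above a set limit, the compound median plus 3 SD, cut at about 4.7% in these data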;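 further: MRP-1 overexpressing cells given doxorubicin 25 µM after compound pretreatment; 18-22 h compound pretreatment then 72 h with doxorubicin before readout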
CYP2C9 act = CYP2C9 (human) activation; P11712; recombinant CYP2C9, luciferin-H conversion, luminescence; active compounds read high; factor 1 = untreated enzyme, 0 = blocked; activation factor at 5 µM; 1.4% of 96,000 active; AID 1024;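 active means activation factor of 2 or more for CYP2C9 at a 5 µM dose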
CYP2C19 inh = blocks human cytochrome P450 2C19; P33261; CYP2C19 Supersomes, luciferin-H EGE luminescence, 30 min; inhibition, % at 5 µM; 21% of 96,000 active;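 active means CYP2C19 inhibition above a set limit at 5 µM in the primary screen, cut at about 50% in these data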
Each line names hits and unclear results; the compound was inactive in the other large screens.

O=C(c1ccc2ccccc2n1)N1CCN(c2ccccc2O)CC1	CYP2C19 inh 58
COc1ccc(-c2[nH]c(-c3ccc(F)cc3)nc2SCC(=O)NCc2ccco2)cc1OC	CYP2C19 inh 51
COc1ccc(-n2c(SCCC#N)nnc2-c2cc(Cl)ccc2OC)cc1Cl	none (no result: CYP2C9 inhib, CYP2C19 act, CYP2C9 act, CYP2C19 inh)
Fc1ccc(SCCc2ccncc2)cc1	CYP2C9 inhib 82, CYP2C19 inh 97
COc1ccc(N2CCN(C(=O)c3ccc(NS(=O)(=O)c4cccc(F)c4)cc3)CC2)cc1	CYP2C9 inhib 90
CCN(CC)C(=O)CNC(=O)Cc1ccc(Cl)cc1	none
COc1ccc(NC(=O)C2CCCN2S(=O)(=O)c2ccc3c(c2)CCC(=O)N3)cc1 (stereo not given)	CYP2C9 inhib 90
COc1nc(OC)nc(Oc2ccc([N+](=O)[O-])cc2Cl)n1	none (no result: CYP2C9 inhib, MRP reversal, CYP2C19 act, CYP2C9 act, CYP2C19 inh)
COc1ccc(S(=O)(=O)Nc2ccc(S(=O)(=O)N3CCCCC3)cc2)cc1	CYP2C9 inhib 81
N#CNC(=Nc1ccc(F)cc1)SCc1ccccc1	none (no result: CYP2C9 inhib, MRP reversal, CYP2C19 act, CYP2C9 act, CYP2C19 inh)
O=C(c1ccco1)N1CCN=C1SCc1ccc(F)cc1	MRP1 act 6.0
CC(C)CC(OC(=O)c1cccs1)C(=O)NCc1cccs1 (stereo not given)	CYP2C9 inhib 92.2, CYP2C19 inh 95.3
COCCNC(=O)Cn1nc(C(F)(F)F)c(Br)c1C	CYP2C9 inhib 52
Cn1c(=O)nc2n(Cc3ccccc3)c3cccc(Cl)c3cc-2c1=O	none (no result: CYP2C9 inhib, MRP reversal, CYP2C19 act, CYP2C9 act, CYP2C19 inh)
c1ccc(SCCc2ccncc2)cc1	CYP2C9 inhib 81, CYP2C19 inh 95
O=S(=O)(NCc1ccco1)N1CCOCC1	none
O=C(CSc1nc(-c2ccco2)cc(C(F)(F)F)n1)NCCCn1ccnc1	CYP2C9 inhib 95.8, CYP2C19 inh 91.3
O=C(COC(=O)c1cc([N+](=O)[O-])ccc1NCCO)c1ccccc1	none (no result: CYP2C9 inhib, MRP reversal, CYP2C19 act, CYP2C9 act, CYP2C19 inh)
CCOc1ccc2cc(S(=O)(=O)n3ccnc3C)ccc2c1	none
CCN1C(=O)/C(=C2/Sc3ccc(OC)cc3N2C)SC1=Nc1cccc(O)c1	CYP2C9 inhib 55.1
CCOc1ccc(N(CC(=O)N/N=C/c2ccc(OC(C)C)cc2)S(C)(=O)=O)cc1	none (no result: CYP2C9 inhib, MRP reversal, CYP2C19 act, CYP2C9 act, CYP2C19 inh)
CC(=O)Oc1ccc2c(c1)c(C(C)=O)c(C)n2C	none
O=C(Nc1ccc(C(F)(F)F)cc1)c1cc(S(=O)(=O)NCC2COc3ccccc3O2)ccc1F (stereo not given)	none (no result: CYP2C9 inhib, MRP reversal, CYP2C19 act, CYP2C9 act, CYP2C19 inh)
C/C(=N\NS(=O)(=O)c1ccc(C)cc1)c1ccc(Br)s1	CYP2C9 inhib 71, CYP2C19 inh 58
Cc1ccc(/C=N/n2c(C3CCCCC3)n[nH]c2=S)s1	none (no result: CYP2C9 inhib, MRP reversal, CYP2C19 act, CYP2C9 act, CYP2C19 inh)
Cc1cccc2sc(NC(=O)CSCc3ccccc3)nc12	none
CC(c1ccco1)N(C(=O)c1ccc(Cl)s1)c1ccccn1 (stereo not given)	CYP2C9 inhib 59, CYP2C19 inh 89 (no result: MRP1 act)
O=C(Cc1ccccc1)N1CCCC(c2nc(-c3cccs3)no2)C1 (stereo not given)	none
CN1C(=O)C(O)(CC(=O)c2ccccn2)c2cc(Br)ccc21 (stereo not given)	CYP2C19 inh 67.4
O=C(CSc1nnnn1-c1ccc2c(c1)OCO2)NCc1ccccc1	CYP2C19 inh 92
Cc1ccc(-n2c(Cl)c(Cl)nc(Cl)c2=O)cc1	none (no result: CYP2C9 inhib, MRP reversal, CYP2C19 act, CYP2C9 act, CYP2C19 inh)
CCc1ccc(OC(C)c2nnc(SCC(=O)Nc3ncccc3C)n2C)cc1 (stereo not given)	none (no result: CYP2C9 inhib, MRP reversal, CYP2C19 act, CYP2C9 act, CYP2C19 inh)
COc1cc(/C=N/Nc2ncnc3sc4c(c23)CCC4)ccc1O	none (no result: CYP2C9 inhib, MRP reversal, CYP2C19 act, CYP2C9 act, CYP2C19 inh)
O=C1CC(N2CCN(c3ccc(C(=O)c4ccc(F)cc4)cc3)CC2)C(=O)N1 (stereo not given)	none
Cc1cccnc1NC(=O)Cn1nc(-c2ccccc2)oc1=S	none (no result: CYP2C9 inhib, MRP reversal, CYP2C19 act, CYP2C9 act, CYP2C19 inh)
CCCn1cnc2cc(NCc3cccc(OC)c3)ccc21	CYP2C19 inh 59
Cc1nn(C)cc1CNC(=O)C1(C)CC1(Cl)Cl (stereo not given)	none (no result: CYP2C9 inhib, MRP reversal, CYP2C19 act, CYP2C9 act, CYP2C19 inh)
O=C1c2ccccc2C(=O)N1Cc1nc2ccccc2c(=O)n1CCN1CCOCC1	none (no result: CYP2C9 inhib, CYP2C19 act, MRP1 act, CYP2C9 act, CYP2C19 inh)
N#CC1=C(N)OC2=C(C(=O)CC(c3ccccc3)C2)C1c1ccoc1 (stereo not given)	none (no result: CYP2C9 inhib, MRP reversal, CYP2C19 act, CYP2C9 act, CYP2C19 inh)
CCOc1ccc(N(CC(=O)Nc2ccc(C)cc2)S(=O)(=O)c2c(C)noc2C)cc1	none
Cc1ccc(S(=O)(=O)n2c([N+](=O)[O-])cnc2C)c(C)c1C	none (no result: CYP2C9 inhib, MRP reversal, CYP2C19 act, CYP2C9 act, CYP2C19 inh)
CC1=CC(C)(C)N(C(=O)CSc2nnc(-c3ccc(C)cc3)o2)c2ccc(C)cc21	CYP2C9 inhib 95, CYP2C19 inh 96
CCOC(=O)C1=C(C)Nc2ccccc2N=C1NC(=O)c1cccc(S(=O)(=O)N(C)C)c1	CYP2C9 inhib 93.4
COC(=O)c1ccc(NC(=O)CSc2nnc(CNc3ccc(F)cc3)n2C)cc1	none
COc1cc(NC(=O)Cc2nn(C)c(=O)c3ccccc23)cc(OC)c1	CYP2C9 inhib 86
COC(=O)c1cc(NC(=O)CN(c2cccc(OC)c2)S(=O)(=O)c2ccccc2)ccc1Cl	none (no result: CYP2C9 inhib, MRP reversal, CYP2C19 act, CYP2C9 act, CYP2C19 inh)
Cc1nn(Cc2ccc(Cl)c(Cl)c2)c(C)c1NC(=O)c1cc(-c2ccc3c(c2)OCO3)on1	CYP2C9 inhib 66
CC(=O)c1ccc(NC(=S)NNC(=O)c2ccncc2)cc1	none (no result: CYP2C9 inhib, MRP reversal, CYP2C19 act, CYP2C9 act, CYP2C19 inh)
Cc1cc(Br)ccc1NC(=O)CNC(=O)CN(C)Cc1nc2ccccc2c(=O)[nH]1	CYP2C9 inhib 63, MRP1 act 4.9, CYP2C19 inh 68
CCN(CC)S(=O)(=O)c1ccc(Oc2cccc(C(C)=O)c2)nc1	CYP2C19 inh 51
Cc1cccc2cc(CN(C(=O)c3cnccn3)C3CCCCC3)c(Cl)nc12	none (no result: MRP reversal)
COC(=O)C1CCN(C(=O)c2ccccc2NC(C)=O)CC1	none
